Screening data as filed in PubChem.
C diff HTS – inhibitors of Clostridium difficile growth; Clostridium difficile clinical isolate growth, OD600, 24 h; hits give low values; growth activity, negative = inhibition, % at 16 µg/mL (by protocol); 0.25% of 86,000 active;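 active = mean growth activity at or below -80% and every replicate also at or below -80%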
Pf Dd2 growth – blocks growth of Plasmodium falciparum Dd2 parasites | P. falciparum Dd2 growth, SYBR Green, 72 h; hits give low values | activity change, % at 10 µM | 2.3% of 94,000 active | AID 1159554; in the data active = activity change below about -80%
Numbers stand for hits; ! = not active in a repeat. This is a sample that favours compounds with a hit; in the whole collection about 2.3% have one here.

What do the screens show for `C[C@@H]1CN([C@H](C)CO)C(=O)c2cc(NC(=O)NC3CCCCC3)ccc2O[C@@H](C)CCCCO[C@@H]1CN(C)S(=O)(=O)c1ccc(F)cc1`?
C diff HTS: inactive; Pf Dd2 growth: -84

What do the screens show for `C[C@H]1CN([C@@H](C)CO)C(=O)c2cc(NC(=O)Cc3cn(C)c4ccccc34)ccc2O[C@@H]1CN(C)CC1CC1`?
C diff HTS: inactive; Pf Dd2 growth: -82.8

How did Cc1ccc(S(=O)(=O)N(C)C[C@@H]2OCCCC[C@H](C)Oc3ccc(NS(=O)(=O)c4ccc(Cl)cc4)cc3C(=O)N([C@H](C)CO)C[C@@H]2C)cc1 do in these assays?
C diff HTS: inactive; Pf Dd2 growth: inactive

How did COc1ccc(NC(=O)Nc2ccc3c(c2)CC(=O)N([C@H](C)CO)C[C@H](C)[C@@H](CN(C)S(=O)(=O)c2ccc(OC)cc2)O3)cc1 do in these assays?
C diff HTS: inactive; Pf Dd2 growth: inactive

How did C/C=C/c1ccc([C@@H]2[C@@H](CO)N(c3nc(CC)cs3)[C@@H]2CNC(C)C)cc1 do in these assays?
C diff HTS: inactive; Pf Dd2 growth: inactive

How did Cc1ccc(S(=O)(=O)Nc2ccc3c(c2)C(=O)N([C@H](C)CO)C[C@@H](C)[C@@H](CN(C)S(=O)(=O)c2ccc(Cl)cc2)OCCCC[C@H](C)O3)cc1 do in these assays?
C diff HTS: inactive; Pf Dd2 growth: -86

How did C[C@@H]1CN([C@H](C)CO)C(=O)c2cc(NC(=O)CCN3CCOCC3)ccc2O[C@@H]1CN(C)CC1CCCCC1 do in these assays?
C diff HTS: inactive; Pf Dd2 growth: inactive

What do the screens show for `COc1ccc2c3c([nH]c2c1)[C@@H](CO)N(Cc1ccc(Cl)cc1)CC31CCN(Cc2nccs2)CC1`?
C diff HTS: inactive; Pf Dd2 growth: -88

Results for C/C=C/c1ccc([C@H]2[C@@H](CO)N(CC3CCCC3)C23CN(C(=O)CC)C3)cc1 ?
C diff HTS: inactive; Pf Dd2 growth: inactive

What do the screens show for `CCCNC(=O)N(C)C[C@@H]1Oc2ncc(C#CC3CC3)cc2C(=O)N([C@H](C)CO)C[C@H]1C`?
Pf Dd2 growth: inactive

How did C[C@@H]1CCCCO[C@H](CN(C)Cc2ccc(Cl)c(Cl)c2)[C@@H](C)CN([C@@H](C)CO)C(=O)c2cc(NC(=O)c3ccccc3)ccc2O1 do in these assays?
C diff HTS: inactive; Pf Dd2 growth: -90

Results for COC(=O)C[C@@H]1CC[C@@H]2[C@@H](COc3ccc(NC(=O)Nc4cccc(F)c4)cc3C(=O)N2C)O1 ?
C diff HTS: inactive; Pf Dd2 growth: inactive

What do the screens show for `CN(C)C(=O)c1cccc(-c2ccc([C@H]3[C@H](CO)N4CCCCN(C(=O)C5CCCC5)C[C@@H]34)cc2)c1`?
C diff HTS: inactive; Pf Dd2 growth: inactive

How did Cc1noc(C)c1S(=O)(=O)Nc1ccc2c(c1)C(=O)N([C@@H](C)CO)C[C@H](C)[C@@H](CN(C)C(=O)NC1CCCCC1)OCCCC[C@H](C)O2 do in these assays?
C diff HTS: inactive; Pf Dd2 growth: inactive

Results for CO[C@@H]1CN(C)C(=O)c2ccc(NC(=O)c3nc4ccccc4s3)cc2OC[C@@H](C)N(Cc2ccncc2)C[C@H]1C ?
Pf Dd2 growth: -97

How did C[C@@H]1CN([C@H](C)CO)C(=O)c2cccc(NC(=O)Nc3cccc4ccccc34)c2O[C@@H]1CN(C)C(=O)Nc1ccc(C(F)(F)F)cc1 do in these assays?
C diff HTS: inactive; Pf Dd2 growth: -91.9

What do the screens show for `COc1ccc(NC(=O)N2CCCCN3[C@H](C2)[C@H](c2ccc(C#CCC(C)C)cc2)[C@@H]3CO)cc1`?
C diff HTS: inactive; Pf Dd2 growth: inactive

Results for COc1ccc2c3c([nH]c2c1)[C@H](CO)N(CC1CC1)CC31CCN(S(=O)(=O)c2cccc(F)c2)CC1 ?
C diff HTS: inactive; Pf Dd2 growth: -90

How did Cc1ccc(S(=O)(=O)Nc2ccc3c(c2)C(=O)N([C@@H](C)CO)C[C@@H](C)[C@H](CN(C)S(=O)(=O)c2ccc(Cl)cc2)OCCCC[C@@H](C)O3)cc1 do in these assays?
C diff HTS: inactive; Pf Dd2 growth: inactive

Results for C[C@@H]1CN([C@@H](C)CO)C(=O)c2cc(NC(=O)Cc3cn(C)c4ccccc34)ccc2O[C@H]1CN(C)C(=O)Nc1cccc2ccccc12 ?
Pf Dd2 growth: inactive

What do the screens show for `CCCNC(=O)C[C@@H]1CC[C@H]2[C@@H](COC[C@@H](O)CN2C(=O)Nc2ccc(Cl)c(Cl)c2)O1`?
C diff HTS: -103!; Pf Dd2 growth: inactive
